In PubChem BioAssay AID588683 (Broad Institute, 2011):
Results with a measured potency or affinity are listed apart.

What follows are molecules tested against Kelch-like ECH-associated protein 1 (Homo sapiens) + Nuclear factor erythroid 2-related factor 2 (Homo sapiens) (UniProt Q14145+Q16236) (assay: disruptors of Keap1 binding to Nrf2 peptide – biochemical, fluorescence polarization, cherry-picked samples, dose response (AID 588683;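 note: Kelch domain of Keap1 binding a fluorescein-labelled 9mer Nrf2 peptide; more negative means stronger inhibition of peptide binding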)). Conditions: plate reader; series mostly up to 26 µM; activity change, negative = inhibition: at the top concentration; call rule not given here.
Sequence of Kelch-like ECH-associated protein 1 (Homo sapiens) + Nuclear factor erythroid 2-related factor 2 (Homo sapiens) (Q14145 whole entry, looked up, the tested form may be a part): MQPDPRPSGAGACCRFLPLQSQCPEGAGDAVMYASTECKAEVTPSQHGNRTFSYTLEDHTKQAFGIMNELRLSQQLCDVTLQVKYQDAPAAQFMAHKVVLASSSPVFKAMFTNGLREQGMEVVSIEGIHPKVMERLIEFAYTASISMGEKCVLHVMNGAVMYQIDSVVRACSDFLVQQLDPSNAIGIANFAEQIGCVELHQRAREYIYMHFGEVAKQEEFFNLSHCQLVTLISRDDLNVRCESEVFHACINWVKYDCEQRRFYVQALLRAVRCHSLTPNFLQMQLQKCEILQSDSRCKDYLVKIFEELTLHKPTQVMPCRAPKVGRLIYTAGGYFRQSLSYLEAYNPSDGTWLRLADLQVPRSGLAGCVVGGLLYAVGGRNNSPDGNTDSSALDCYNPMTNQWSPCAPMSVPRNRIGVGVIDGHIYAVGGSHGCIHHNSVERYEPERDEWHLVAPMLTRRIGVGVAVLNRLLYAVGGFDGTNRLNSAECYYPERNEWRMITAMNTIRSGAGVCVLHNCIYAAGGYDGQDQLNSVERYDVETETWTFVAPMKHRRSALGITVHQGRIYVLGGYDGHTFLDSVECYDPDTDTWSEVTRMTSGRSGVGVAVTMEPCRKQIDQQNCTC
Sequence of Kelch-like ECH-associated protein 1 (Homo sapiens) + Nuclear factor erythroid 2-related factor 2 (Homo sapiens) (Q16236 whole entry, looked up, the tested form may be a part): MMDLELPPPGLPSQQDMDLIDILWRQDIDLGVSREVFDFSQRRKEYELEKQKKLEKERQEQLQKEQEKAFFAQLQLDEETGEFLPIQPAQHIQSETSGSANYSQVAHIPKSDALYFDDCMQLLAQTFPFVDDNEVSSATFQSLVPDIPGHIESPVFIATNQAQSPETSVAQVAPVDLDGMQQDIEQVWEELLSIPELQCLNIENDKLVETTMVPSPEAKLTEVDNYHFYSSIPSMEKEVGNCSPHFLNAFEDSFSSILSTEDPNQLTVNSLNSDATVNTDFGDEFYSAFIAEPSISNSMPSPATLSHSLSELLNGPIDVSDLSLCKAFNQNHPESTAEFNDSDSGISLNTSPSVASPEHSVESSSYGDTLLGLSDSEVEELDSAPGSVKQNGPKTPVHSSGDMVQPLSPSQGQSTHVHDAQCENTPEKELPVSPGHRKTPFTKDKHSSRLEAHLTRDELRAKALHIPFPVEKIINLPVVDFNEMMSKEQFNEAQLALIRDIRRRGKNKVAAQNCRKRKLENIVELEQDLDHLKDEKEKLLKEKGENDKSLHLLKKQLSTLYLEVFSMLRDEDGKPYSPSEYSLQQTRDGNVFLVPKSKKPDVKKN

Activity change, negative = inhibition, inactive:
CCOc1ccc(C(=O)COC(=O)c2nn(CC)c(=O)c3ccccc23)cc1 -7.02%, O=C(NCc1cccc(F)c1)c1cccc2c1C(=O)c1ccc(N3CCCC3)cc1S2(=O)=O 10.5%, CCC(C(=O)NC1C(=O)N2C(C(=O)O)=C(CSc3nnc(C)s3)CSC12)c1ccccc1 (configuration not stated) -3.65%, CCOCCCn1c(=NC(=O)c2cccs2)c(C#N)cc2c(=O)n3ccccc3nc21 -14.5%, N#C/C(=C\c1ccc[nH]1)C(=O)N1CCCCC1 -0.671%, CC1(C)CC(=O)C2=C(C1)OC(N)=C(C#N)[C@@H]2c1ccccc1[N+](=O)[O-] -13.3%, Cc1ccc2cc(CN(CCCO)S(=O)(=O)c3cccc4nsnc34)c(=O)[nH]c2c1C -7.45%, CCOc1ccc2noc3c2c1C(=O)c1ccccc1-3 -195%, O=C1c2cccc3c(N4CCCCC4)ccc(c23)C(=O)N1c1ccccc1O 72.2%, CC[C@H](C)[C@H](NC(=O)OCc1ccccc1)C(=O)OCC(=O)N1CCN(c2ccc(F)cc2)CC1 -5.51%, O=[N+]([O-])c1cncc([N+](=O)[O-])c1Nc1cccc(O)c1 -4.53%, COc1ccc(N=Nc2nc3ccc(Br)cc3n2C)cc1 -21.9%, N=c1c(C(=O)NC2CCCC2)cc2c(=O)n3ccccc3nc2n1Cc1ccccc1 -5.93%, CCC1OC2(C)OC(=N)C1(C#N)C(C#N)(C#N)C2c1ccccc1 (configuration not stated) -2.42%, CCOc1ccc(NC(=O)COC(=O)CCN2C(=O)C3CC=CCC3C2=O)cc1OCC (configuration not stated) -10.6%, Cc1ccccc1NC(=O)c1sc(NC(=O)C2CC2)nc1C -1.61%, Cc1ccc(-c2nc3sc(C#N)c(N)n3c(=O)c2C#N)cc1 64.5%
